RGS8-Gao reg = regulators of human RGS8-Galphao interaction | P09471 | multiplexed bead flow cytometry, RGS8-Galphao binding; actives lie on both sides | response (percent of control binding), % at 10 µM | hit rate 0.34% among 220,000; in the data active means response below about 60% or above about 140%; inactive means in between;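 further: Galphao activated as the GDP aluminium fluoride complex binding bead-coupled RGS8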
Target sequence (P09471 whole entry, looked up): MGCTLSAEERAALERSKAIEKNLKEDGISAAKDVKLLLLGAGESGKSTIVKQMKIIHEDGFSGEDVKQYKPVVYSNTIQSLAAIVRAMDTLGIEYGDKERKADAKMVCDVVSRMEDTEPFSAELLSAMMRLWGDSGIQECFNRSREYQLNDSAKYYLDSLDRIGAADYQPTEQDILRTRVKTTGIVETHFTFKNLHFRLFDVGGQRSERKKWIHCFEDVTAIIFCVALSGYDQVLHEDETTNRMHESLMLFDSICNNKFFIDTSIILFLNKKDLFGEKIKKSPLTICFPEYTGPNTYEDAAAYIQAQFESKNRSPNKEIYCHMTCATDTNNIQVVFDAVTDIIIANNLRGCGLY
RGS4-Gao reg = modulates binding of RGS4 to human Galphao; P09471; Multiplexed bead flow cytometry; actives lie on both sides; binding response (% of control), % at 10 µM; hit rate 0.33% among 220,000; AID 1415; in the data active means binding response below about 49% or above about 150%; inactive means in between;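 further: fluorescent Galphao activated with aluminum fluoride binding bead-coupled RGS4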
RGS16-Gao HTS = modulates binding between human RGS16 and Galphao. binding response (% of control), % at 10 µM. hit rate 0.38% among 220,000. bead-based flow cytometry RGS16-Galphao binding, fluorescence; actives lie on both sides;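 further: Galphao activated by GDP with aluminum fluoride before binding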
GSH bead fluor = GSH bead compound fluorescence profile; fluorescence (KMESF) at 10 µM; GSH beads flow cytometry, compound fluorescence 488/530 nm; stronger effect = higher value; hit rate 0.25% among 190,000; in the data active means fluorescence above about 89;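 further: glutathione beads carrying GST-tagged Bcl family fusion proteins plus one bare bead set; values are compound well signal with DMSO vehicle wells as background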
RGS7-Gao = regulators of human RGS7-Galphao interaction | P09471 | Multiplexed bead flow cytometry, RGS7-Galphao binding; actives lie on both sides | binding response (% of control), % at 10 µM | hit rate 0.35% among 220,000; in the data active means binding response below about 49% or above about 150%; inconclusive means no clear call, values can overlap the other calls; inactive means in between;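 further: fluorescent Galphao held in activated GDP-AlF4 state binding bead-coupled RGS7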
Avidin bead fluor = avidin bead compound fluorescence profile. AID 1775. fluorescence (KMESF) at 10 µM. Avidin beads, compound fluorescence 488/530 nm, flow cytometry; stronger effect = higher value. hit rate 0.38% among 220,000; in the data active means fluorescence above about 47
RGS4-Gao HTS = regulators of human RGS4-Galphao interaction. shares compounds with RGS16-Gao HTS. multiplexed bead flow cytometry, RGS–Galpha-o binding. RGS4–Galpha-o binding response, % at 10 µM. hit rate 99% among 1,600. AID 1504;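 further: fluorescently labeled Galpha-o bound to GDP with aluminium fluoride binding biotinylated RGS beads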
Target sequence (P09471 whole entry, looked up): as above
Target sequence (P49798 whole entry, looked up): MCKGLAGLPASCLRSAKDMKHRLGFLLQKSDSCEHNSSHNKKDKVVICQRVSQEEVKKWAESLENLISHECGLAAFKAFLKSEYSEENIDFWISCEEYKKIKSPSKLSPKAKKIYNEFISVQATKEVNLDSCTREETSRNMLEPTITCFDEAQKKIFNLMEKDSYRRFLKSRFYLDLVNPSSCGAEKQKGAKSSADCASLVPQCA
Biotin-avidin = biotin-avidin bead binding disruption counter-screen. shares compounds with RGS16-Gao HTS. streptavidin beads, fluorescein-biotin binding, flow cytometry. inhibition, % at 10 µM. 1,700 tested, under 10 active. AID 1783;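 active means inhibition above 50%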;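 further: median green fluorescence of gated singlet beads compared with DMSO control wells; 0% = DMSO wells and 100% = complete loss of bead fluorescence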
RGS8-Gao single = confirmation of regulators of human RGS8-Galphao interaction; bead-based flow cytometry RGS8-Galphao binding, fluorescence; actives lie on both sides; binding response (% of control), % at 10 µM; hit rate 3% among 1,700; shares compounds with RGS16-Gao HTS; in the data active means binding response below about 72% or above about 130%; inactive means in between;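 further: Galphao activated as GDP AlF4 complex before binding bead RGS8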
RGS7-Gao confirm = confirmation of regulators of human RGS7-Galphao interaction; hit rate 7.8% among 1,700; bead-based flow cytometry RGS7-Galphao binding; actives lie on both sides; response (percent of control binding), % at 10 µM; AID 1837; shares compounds with RGS16-Gao HTS; in the data active means response below about 75% or above about 130%; inactive means in between;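 further: fluorescent Galphao activated with GDP and aluminum fluoride binding bead-coupled RGS7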
RGS16-Gao single = confirmation of regulators of human RGS16-Galphao interaction; shares compounds with RGS16-Gao HTS; bead-based flow cytometry, RGS16-Galphao binding; actives lie on both sides; response (% of control binding), % at 10 µM; hit rate 4% among 1,700; in the data active means response below about 74% or above about 130%; inactive means in between;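 further: Galphao activated as the GDP aluminium fluoride complex binding bead-coupled RGS16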
RGS4-Gao confirm = RGS4-Galphao interaction regulation, single point confirmation | shares compounds with RGS16-Gao HTS | RGS4-Galphao binding, multiplexed bead flow cytometry; actives lie on both sides | binding response (% of control), % at 10 µM | hit rate 4% among 1,700 | AID 1840; in the data active means binding response below about 74% or above about 130%; inactive means in between
RGS19-Gao single = RGS19-Galphao interaction regulation, single point confirmation | shares compounds with RGS16-Gao HTS | bead-based flow cytometry RGS19-Galphao binding; actives lie on both sides | response (percent of control binding), % at 10 µM | hit rate 5% among 1,700 | AID 1841; in the data active means response below about 50% or above about 160%; inactive means in between;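 further: 100% = no compound control and 0% = blank background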
* marks the source's active call; other numbers are inactive results; i = inactive; ? = inconclusive; / = not tested or not shown; [ ] = dose if it differs, or a comment. This is a sample that favours compounds with a hit; in the whole collection about 1.2% have one here. Unless noted, how the calls were made is not given here.

SMILES | RGS8-Gao reg | RGS4-Gao reg | RGS16-Gao HTS | GSH bead fluor | RGS7-Gao | Avidin bead fluor | RGS4-Gao HTS | Biotin-avidin | RGS8-Gao single | RGS7-Gao confirm | RGS16-Gao single | RGS4-Gao confirm | RGS19-Gao single
CCCCc1cc(=O)oc2cc(C)c(CN3CCCC3)c(O)c12 | 129 | 139 | 175*[activator] | 29 | 160*[activator] | 15 | 139* | 1 | 93 | 90 | 92 | 92 | 61
CN(C)c1cc(-c2ccc([N+](=O)[O-])cc2)oc(=O)c1Cl | 98 | 91 | 92 | / | ? | 6 | / | / | / | / | / | / | /
CCN(CC)S(=O)(=O)c1cccc(C(=O)N/N=C/c2ccc(O)c(O)c2O)c1 | 51* | 43* | -61 | 1 | 31* | -1 | / | 1 | 64* | 61* | 57* | 63* | 16*
O=C(NCc1cccnc1)c1cc2nc(-c3cccs3)cc(C(F)(F)Cl)n2n1 | 105 | 103 | 103 | 13 | 104 | 8 | / | / | / | / | / | / | /
CC(C)COc1ccc(/C(O)=C2/C(=O)C(=O)N(CCN(C)C)C2c2ccncc2)cc1 (stereo not drawn) | 115 | 111 | 158 | 20 | 108 | 19 | / | / | / | / | / | / | /
Nc1ccc2nc(-c3ccc(N)c(Cl)c3)[nH]c2c1 | 102 | 101 | 102 | 12 | 101 | 7 | / | / | / | / | / | / | /
CC1CCCCN1C(=O)Cn1cc(/C=C2/C(=O)Nc3ccccc32)c2ccccc21 (stereo not drawn) | 55* | 50* | 41 | 20 | 44* | 3 | / | 0 | 103 | 104 | 104 | 104 | 98
Cc1cc(C)n(-c2nc3ccccc3c(=O)n2OCC(=O)Nc2c(C)cccc2C)n1 | 174*[activator] | 149 | i | 33 | 134 | 6 | 149* | 4 | 127*[activator] | 276*[activator] | 210*[activator] | 210*[activator] | 246*[activator]
O=c1c2c3c(sc2nc(NCCOCCO)n1Cc1ccco1)CCCCC3 | 46* | 39* | 32 | / | ? | 1 | / | 2 | 103 | 106 | 105 | 106 | 121
CCC(=O)Oc1ccc(C(=O)Nc2ccc3c(c2)OCO3)cc1 | 102 | 103 | 104 | 15 | 100 | 7 | / | / | / | / | / | / | /
COc1ccc(OC)c(NS(=O)(=O)c2ccc(Cl)nc2)c1 | 96 | 100 | 87 | 6 | 101 | 0 | / | / | / | / | / | / | /
COc1cc(C(=O)OCC(=O)NC2CCS(=O)(=O)C2)ccc1OCc1c(C)noc1C (stereo not drawn) | 104 | 100 | 125 | 15 | 154*[activator] | 73* | 100* | 1 | 100 | 99 | 96 | 98 | 101
CS(=O)(=O)NCCOc1ccc(S(=O)(=O)NCCOc2ccccc2)cc1 | 101 | 102 | 98 | 11 | ? | 10 | / | / | / | / | / | / | /
COc1ccc2[nH]c(-c3ccccc3)cc2c1 | 97 | 99 | 96 | / | ? | 5 | / | / | / | / | / | / | /
O=C(CCN1CCOCC1)NNC(=O)/C(=C/c1ccccc1)NC(=O)c1ccccc1 | 86 | 43* | 64 | 10 | 54 | 13 | / | 1 | 111 | 101 | 112 | 102 | 101
CCN1C(=O)CCC(C(=O)O)C1c1ccc(OC)cc1 (stereo not drawn) | 100 | 97 | 100 | / | ? | 7 | / | / | / | / | / | / | /
CC1=CC2=NC(=O)/C(=C\c3ccc(-c4ccc(Cl)cc4)o3)C(=N)N2O1 | 115 | 153*[activator] | 429 | 9 | 167*[activator] | 208* | / | 2 | 103 | 101 | 113 | 96 | 236*[activator]
N=c1sccn1CC(=O)Nc1ccc([N+](=O)[O-])cc1Cl | 107 | 107 | 100 | / | ? | / | / | / | / | / | / | / | /
COc1ccc(NC(=O)CSc2ccc(F)cc2)cc1S(=O)(=O)N1CCCCC1 | 103 | 104 | 102 | 8 | 106 | 3 | / | / | / | / | / | / | /
CC(C)Oc1ccc(Cc2cnc(N)nc2N)cc1 | 163*[activator] | 137 | i | 40 | 132 | 8 | 137* | 0 | 104 | 103 | 102 | 104 | 100
O=C(/C=C/c1ccc([N+](=O)[O-])cc1)NCCSc1ccccc1 | 104 | 106 | 94 | 38 | 107 | 7 | / | / | / | / | / | / | /
COc1ccc(OCCOC(=O)c2cccc(-n3cnnn3)c2)cc1 | 29* | 15* | 4.0* | 19 | 17* | -1 | / | 1 | 101 | 97 | 101 | 100 | 93
O=C(NCC(=O)N1CC(O)CC1C(=O)N1CCCC1C(=O)OCc1ccccc1)OCc1ccccc1 (stereo not drawn) | 97 | 90 | 95 | 9 | 94 | 18 | / | / | / | / | / | / | /
COc1ccc(-c2nnc(SCC(=O)c3[nH]c(C)c(C(C)=O)c3C)o2)cc1 | 112 | 175*[activator] | 180*[activator] | 9 | 126 | 17 | / | 0 | 98 | 96 | 94 | 90 | 103
O=C(CNC(=O)C1COc2ccccc2O1)N/N=C/c1ccc(O)cc1O (stereo not drawn) | 56* | 62 | -1.7* | 4 | 61 | 4 | 62* | 0 | 103 | 103 | 103 | 103 | 88
SMILES | RGS8-Gao reg | RGS4-Gao reg | RGS16-Gao HTS | GSH bead fluor | RGS7-Gao | Avidin bead fluor | RGS4-Gao HTS | Biotin-avidin | RGS8-Gao single | RGS7-Gao confirm | RGS16-Gao single | RGS4-Gao confirm | RGS19-Gao single
CCCNC(=O)Cn1sc2nc(C)cc(C)c2c1=O | 60 | 78 | 16* | / | ? | 2 | 78* | 0 | 52* | 70* | 9.1* | 73* | 3.9*
O=C(Nc1ccc(Cl)c(Cl)c1)Nc1ccc(Br)cc1F | 102 | 98 | 103 | 8 | 100 | 6 | / | / | / | / | / | / | /
O=C(Nc1ccccc1)Nc1snnc1C(=O)Nc1cccc(O)c1 | 24* | 16* | 12* | 15 | 16* | 2 | / | 2 | 105 | 113 | 106 | 106 | 105
O=c1c2ccccc2c2ccccc2c(=O)n1Cc1ccco1 | 103 | 101 | 108 | 19 | 102 | 34 | / | / | / | / | / | / | /
CC(=O)NC(=S)Nc1ccc(NC(=O)COc2ccc(Cl)cc2Cl)cc1 | 98 | 150*[activator] | 100 | 3 | 184*[activator] | 78* | / | 2 | 100 | 97 | 95 | 99 | 93
CCn1c(/C=C/N(C(C)=O)c2ccccc2)[n+](CC)c2ccc(Cl)cc21 | 101 | 106 | 105 | 10 | 99 | 7 | / | / | / | / | / | / | /
